Columns and labels:
[1] = target: T1, Serine/threonine-protein kinase TBK1 (Homo sapiens) (UniProt Q9UHD2); details: at 1 µM;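 note: values are mean inhibition of TBK1, screened as part of the GSK published kinase inhibitor set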
T1 sequence (whole entry): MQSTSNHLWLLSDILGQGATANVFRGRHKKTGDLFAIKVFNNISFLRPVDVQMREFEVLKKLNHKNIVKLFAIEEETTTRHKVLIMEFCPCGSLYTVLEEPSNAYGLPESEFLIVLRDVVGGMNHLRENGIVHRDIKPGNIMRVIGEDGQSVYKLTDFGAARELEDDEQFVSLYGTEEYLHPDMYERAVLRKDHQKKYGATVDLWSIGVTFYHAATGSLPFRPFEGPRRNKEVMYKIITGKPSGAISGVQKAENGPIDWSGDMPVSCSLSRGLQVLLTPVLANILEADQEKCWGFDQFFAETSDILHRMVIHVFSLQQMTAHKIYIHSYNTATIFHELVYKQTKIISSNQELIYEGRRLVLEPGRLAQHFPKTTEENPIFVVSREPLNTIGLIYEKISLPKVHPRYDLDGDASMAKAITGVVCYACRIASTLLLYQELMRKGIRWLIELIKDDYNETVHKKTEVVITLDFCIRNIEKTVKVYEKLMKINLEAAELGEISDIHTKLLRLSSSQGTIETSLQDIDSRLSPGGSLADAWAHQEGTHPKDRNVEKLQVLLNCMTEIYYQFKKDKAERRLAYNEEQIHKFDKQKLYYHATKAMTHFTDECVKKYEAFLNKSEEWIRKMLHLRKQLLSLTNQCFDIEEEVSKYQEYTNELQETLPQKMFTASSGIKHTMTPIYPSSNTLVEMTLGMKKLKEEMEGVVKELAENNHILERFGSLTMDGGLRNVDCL

[2] = target: T2, Testis-specific serine/threonine-protein kinase 1 (Homo sapiens) (UniProt Q9BXA7); details: at 0.1 µM
T2 sequence (whole entry): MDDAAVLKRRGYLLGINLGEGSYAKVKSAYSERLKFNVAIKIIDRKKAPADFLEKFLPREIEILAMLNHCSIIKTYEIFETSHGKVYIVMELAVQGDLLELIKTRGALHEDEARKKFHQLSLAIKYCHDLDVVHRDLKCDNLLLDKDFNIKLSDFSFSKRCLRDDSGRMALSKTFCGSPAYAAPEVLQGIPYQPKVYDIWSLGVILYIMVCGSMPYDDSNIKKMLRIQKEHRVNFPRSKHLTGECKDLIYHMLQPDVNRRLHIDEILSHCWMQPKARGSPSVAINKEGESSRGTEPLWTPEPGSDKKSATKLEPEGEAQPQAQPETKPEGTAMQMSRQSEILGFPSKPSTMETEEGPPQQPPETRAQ

[3] = target: T2, Testis-specific serine/threonine-protein kinase 1 (Homo sapiens); details: at 1 µM
[4] = target: T3, Testis-specific serine/threonine-protein kinase 2 (Homo sapiens) (UniProt Q96PF2); details: at 0.1 µM
T3 sequence (whole entry): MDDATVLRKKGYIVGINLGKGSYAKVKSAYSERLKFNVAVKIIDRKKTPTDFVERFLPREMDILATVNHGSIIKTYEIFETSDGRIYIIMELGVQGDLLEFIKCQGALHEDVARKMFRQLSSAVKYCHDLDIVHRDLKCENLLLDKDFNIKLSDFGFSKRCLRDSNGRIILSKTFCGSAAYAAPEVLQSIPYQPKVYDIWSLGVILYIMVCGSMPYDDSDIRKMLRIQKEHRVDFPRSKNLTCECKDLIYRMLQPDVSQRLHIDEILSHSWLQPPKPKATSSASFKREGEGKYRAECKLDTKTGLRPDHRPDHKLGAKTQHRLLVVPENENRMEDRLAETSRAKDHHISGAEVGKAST

[5] = target: T3, Testis-specific serine/threonine-protein kinase 2 (Homo sapiens); details: at 1 µM
[6] = target: Casein kinase I isoform alpha (Homo sapiens) (UniProt P48729); details: at 0.1 µM
[7] = target: Casein kinase I isoform alpha (Homo sapiens) (UniProt P48729); details: at 1 µM
[8] = target: Casein kinase I isoform gamma-1 (Homo sapiens) (UniProt Q9HCP0); details: at 0.1 µM
[9] = target: Casein kinase I isoform gamma-1 (Homo sapiens) (UniProt Q9HCP0); details: at 1 µM
[10] = target: Casein kinase I isoform gamma-2 (Homo sapiens) (UniProt P78368); details: at 0.1 µM
[11] = target: Casein kinase I isoform gamma-2 (Homo sapiens) (UniProt P78368); details: at 1 µM
[12] = target: Casein kinase I isoform gamma-3 (Homo sapiens) (UniProt Q9Y6M4); details: at 0.1 µM
[13] = target: Casein kinase I isoform gamma-3 (Homo sapiens) (UniProt Q9Y6M4); details: at 1 µM
[14] = target: Cyclin-dependent kinase 1 (Homo sapiens) (UniProt P06493); details: at 0.1 µM
[15] = target: Cyclin-dependent kinase 1 (Homo sapiens) (UniProt P06493); details: at 1 µM
[16] = target: Cyclin-dependent kinase 2 (Homo sapiens) (UniProt P24941); details: at 0.1 µM
[17] = target: Cyclin-dependent kinase 2 (Homo sapiens) (UniProt P24941); details: at 1 µM
[18] = target: Cyclin-dependent kinase 2 (Homo sapiens) (UniProt P24941); details: at 0.1 µM; remark: listed apart in the source
[19] = target: Cyclin-dependent kinase 2 (Homo sapiens) (UniProt P24941); details: at 1 µM; remark: listed apart in the source
[20] = target: CDK3/Cyclin E (Homo sapiens) (UniProt P24864+Q00526); details: at 0.1 µM;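 note: reported percentages are mean inhibition values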
Sequence of CDK3/Cyclin E (Homo sapiens) (P24864 whole entry, looked up): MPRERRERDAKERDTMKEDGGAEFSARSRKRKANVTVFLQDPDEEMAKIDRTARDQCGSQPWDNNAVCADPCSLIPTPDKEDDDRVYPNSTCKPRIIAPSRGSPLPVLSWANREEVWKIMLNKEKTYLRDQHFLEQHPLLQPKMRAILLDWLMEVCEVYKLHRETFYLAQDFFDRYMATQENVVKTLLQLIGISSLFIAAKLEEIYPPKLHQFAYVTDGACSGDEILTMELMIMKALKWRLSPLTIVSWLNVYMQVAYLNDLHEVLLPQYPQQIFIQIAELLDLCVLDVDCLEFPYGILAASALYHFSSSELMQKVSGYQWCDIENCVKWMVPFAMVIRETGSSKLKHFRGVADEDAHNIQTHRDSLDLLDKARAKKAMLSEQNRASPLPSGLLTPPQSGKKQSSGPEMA
Sequence of CDK3/Cyclin E (Homo sapiens) (Q00526 whole entry, looked up): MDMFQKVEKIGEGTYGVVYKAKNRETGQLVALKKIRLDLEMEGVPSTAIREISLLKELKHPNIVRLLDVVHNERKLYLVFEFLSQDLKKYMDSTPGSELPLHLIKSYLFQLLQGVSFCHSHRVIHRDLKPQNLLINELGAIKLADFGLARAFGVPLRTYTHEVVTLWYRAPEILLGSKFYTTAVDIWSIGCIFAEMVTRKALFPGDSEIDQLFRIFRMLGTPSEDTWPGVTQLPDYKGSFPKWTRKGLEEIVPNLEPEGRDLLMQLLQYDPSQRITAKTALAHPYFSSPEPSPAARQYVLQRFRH

Sequence of Casein kinase I isoform gamma-2 (Homo sapiens) (P78368 whole entry, looked up, canonical isoform): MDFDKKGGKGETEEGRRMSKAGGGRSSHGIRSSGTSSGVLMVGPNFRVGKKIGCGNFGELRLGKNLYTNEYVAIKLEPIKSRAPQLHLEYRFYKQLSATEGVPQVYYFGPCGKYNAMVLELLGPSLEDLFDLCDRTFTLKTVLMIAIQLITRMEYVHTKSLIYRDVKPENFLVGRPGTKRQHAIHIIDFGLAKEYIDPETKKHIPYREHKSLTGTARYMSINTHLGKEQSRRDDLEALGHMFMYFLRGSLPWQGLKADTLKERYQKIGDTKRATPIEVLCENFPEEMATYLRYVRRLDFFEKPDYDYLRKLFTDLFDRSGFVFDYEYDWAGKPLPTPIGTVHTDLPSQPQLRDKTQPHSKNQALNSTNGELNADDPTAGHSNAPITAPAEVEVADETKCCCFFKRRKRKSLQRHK
Sequence of Cyclin-dependent kinase 1 (Homo sapiens) (P06493 whole entry, looked up): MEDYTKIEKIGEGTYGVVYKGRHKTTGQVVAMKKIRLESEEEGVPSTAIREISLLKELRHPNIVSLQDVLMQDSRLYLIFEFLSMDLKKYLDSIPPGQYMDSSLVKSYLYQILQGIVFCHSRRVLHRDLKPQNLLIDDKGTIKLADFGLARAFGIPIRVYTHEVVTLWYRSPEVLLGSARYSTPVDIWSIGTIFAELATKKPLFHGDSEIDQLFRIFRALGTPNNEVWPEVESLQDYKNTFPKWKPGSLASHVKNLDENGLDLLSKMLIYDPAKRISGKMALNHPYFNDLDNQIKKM
Sequence of Casein kinase I isoform gamma-3 (Homo sapiens) (Q9Y6M4 whole entry, looked up, canonical isoform): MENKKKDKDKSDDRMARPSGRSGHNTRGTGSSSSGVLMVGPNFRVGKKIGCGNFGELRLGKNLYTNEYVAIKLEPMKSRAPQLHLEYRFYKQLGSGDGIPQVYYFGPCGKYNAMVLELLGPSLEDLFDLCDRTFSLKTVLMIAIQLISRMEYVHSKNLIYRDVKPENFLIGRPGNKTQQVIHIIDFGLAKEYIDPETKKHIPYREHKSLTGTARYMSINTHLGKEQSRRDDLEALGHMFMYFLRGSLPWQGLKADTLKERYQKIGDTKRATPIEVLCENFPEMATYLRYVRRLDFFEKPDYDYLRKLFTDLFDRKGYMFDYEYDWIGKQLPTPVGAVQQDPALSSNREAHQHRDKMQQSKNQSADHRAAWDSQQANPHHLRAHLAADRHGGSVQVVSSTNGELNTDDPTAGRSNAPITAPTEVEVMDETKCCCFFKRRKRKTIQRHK
Sequence of Casein kinase I isoform gamma-1 (Homo sapiens) (Q9HCP0 whole entry, looked up, canonical isoform): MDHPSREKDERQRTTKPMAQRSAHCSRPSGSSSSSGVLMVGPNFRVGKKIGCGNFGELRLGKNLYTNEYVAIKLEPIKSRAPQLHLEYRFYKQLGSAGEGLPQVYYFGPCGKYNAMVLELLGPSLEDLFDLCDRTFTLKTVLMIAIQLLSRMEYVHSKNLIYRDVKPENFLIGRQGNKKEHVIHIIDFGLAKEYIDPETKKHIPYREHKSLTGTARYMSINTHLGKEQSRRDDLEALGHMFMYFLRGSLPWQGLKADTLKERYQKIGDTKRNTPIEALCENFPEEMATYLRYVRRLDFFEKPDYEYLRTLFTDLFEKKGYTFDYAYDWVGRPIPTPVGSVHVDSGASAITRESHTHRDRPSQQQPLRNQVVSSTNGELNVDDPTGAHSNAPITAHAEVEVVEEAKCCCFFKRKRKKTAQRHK
Sequence of Casein kinase I isoform alpha (Homo sapiens) (P48729 2-337 limits assumed): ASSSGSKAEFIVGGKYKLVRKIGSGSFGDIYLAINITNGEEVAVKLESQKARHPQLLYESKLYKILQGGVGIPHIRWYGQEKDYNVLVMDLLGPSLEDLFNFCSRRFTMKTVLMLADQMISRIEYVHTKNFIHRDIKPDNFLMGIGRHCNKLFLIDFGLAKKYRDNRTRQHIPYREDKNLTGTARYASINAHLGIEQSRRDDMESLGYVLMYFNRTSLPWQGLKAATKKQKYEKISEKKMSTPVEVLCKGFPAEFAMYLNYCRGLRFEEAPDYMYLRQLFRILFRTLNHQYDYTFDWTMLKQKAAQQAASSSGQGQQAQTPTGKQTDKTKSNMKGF

Row | SMILES | inhibition [1] [%] | inhibition [2] [%] | inhibition [3] [%] | inhibition [4] [%] | inhibition [5] [%] | inhibition [6] [%] | inhibition [7] [%] | inhibition [8] [%] | inhibition [9] [%] | inhibition [10] [%] | inhibition [11] [%] | inhibition [12] [%] | inhibition [13] [%] | inhibition [14] [%] | inhibition [15] [%] | inhibition [16] [%] | inhibition [17] [%] | inhibition [18] [%] | inhibition [19] [%] | inhibition [20] [%]
1 | Fc1ccc(-c2ncn(C3CCNCC3)c2-c2ccnc(Oc3ccc(F)c(F)c3)n2)cc1 | 5.03 | 1.98 | 3.01 | 0.64 | 1.42 | 4.09 | 15.4 | 0.31 | 2.33 | -0.65 | 1.91 | -0.68 | 1.74 | -1.46 | 2.42 | -1.17 | -0.54 | 3.33 | 6.4 | -1.06
2 | COC(=O)Nc1nc2ccc(Sc3ccc(NC(=O)Nc4cc(C(F)(F)F)ccc4F)cc3)cc2[nH]1 | 2.38 | -0.48 | -2.84 | -0.2 | -1.84 | -0.33 | 1.98 | -0.12 | 0.47 | -0.85 | 1.01 | 0.1 | 0.39 | 0.09 | 3.86 | -0.08 | 6.71 | 0.48 | 0.81 | -0.31
3 | COc1cccc(/C=N/Nc2ncnc3c2cnn3-c2cccc(OC)c2)c1 | 1.31 | 3.46 | 3.86 | 2.47 | 1.38 | 3.37 | 6.05 | 2.82 | 3.51 | 3.16 | 3.85 | 2.41 | 1.09 | 1.12 | 4.16 | 1.78 | 5.08 | 2.49 | 3.83 | -2.31
4 | FC(F)(F)c1cccc(Nc2nccc(-c3cnn4nc(-c5ccccc5)ccc34)n2)c1 | 4.35 | 1.23 | 2.01 | 1.62 | 0.24 | -0.33 | 1.52 | 2.48 | 2.54 | 2.27 | 2.62 | 1.84 | 2.44 | 0.56 | 4.07 | 1.41 | 13.5 | 3.41 | 26.4 | -1.25
5 | CCS(=O)(=O)c1ccc(OC)c(Nc2ncc(-c3ccccc3Cl)o2)c1 | 7.68 | 4.33 | -0.15 | 1.6 | 0.12 | 0.11 | 3.37 | 0.27 | 0.86 | 0.2 | 1.51 | -0.55 | 0.35 | 0.87 | 0.32 | 0.49 | 3.52 | -0.35 | 1.49 | -7.09
6 | O=C1NC(=O)C(c2cccc(Cl)c2)=C1Nc1ccc(Cl)c(C(=O)O)c1 | 5.8 | 4.88 | 4.16 | 3.03 | 4.21 | 1.07 | 2.57 | 2.32 | 1.79 | 2.25 | 3.4 | 1.59 | 0.02 | 0.24 | 2.57 | 2 | 9.11 | 1.73 | 1.86 | 3.54
